In the library only some 8% were active in any assay of this set; here they are far more common.
MCF10A rereplic: inducers of DNA re-replication in MCF 10A breast cells; MCF 10A DNA re-replication, Hoechst nuclear intensity, 48 h; Potency, µM (series often up to 46.1 µM), usual class: activators; 350,000 tested, 2.9% active; note: nearly all actives have a fitted effect of over 50% in size
SW480 rerep: DNA re-replication induction in SW480 cells; AID 624297; 340,000 tested, 1.8% active; SW480 DNA re-replication, Hoechst DNA content imaging, 48 h; Potency, µM (doses to about 46.1 µM), actives largely listed as activators; note: nearly all actives have a fitted effect of over 55% in size
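Per well, 250 cells were exposed to pinned compound for 48 hr. Nuclear DNA was visualised with Hoechst (40 min, 37 C) and total object intensity recorded by fluorescence scanning.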
HT1080-NT tox: kills 2HG-producing HT-1080-NT fibrosarcoma cells; 360,000 tested, 1.6% active; Potency, µM (top dose mostly 46.1 µM), actives largely listed as cytotoxic; HT-1080-NT fibrosarcoma viability, CellTiter-Glo ATP luminescence, 48 h;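 note: NT is the 2HG producing partner of a matched IDH1 knockdown line; nearly all actives have a fitted effect of over 55% in size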
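A 48-hour cytotoxicity screen used HT-1080-NT cells plated 2 hours before compound delivery. ATP-based CellTiter-Glo luminescence measured viability, normalized to DMSO and no-cell controls.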
KB-3-1 cytotox: kills parental KB-3-1 adenocarcinoma cells; KB-3-1 viability, CellTiter-Glo ATP luminescence, 72 h; Potency, µM (series often up to 46.1 µM), hits mostly cytotoxic; 400,000 tested, 1.4% active; note: nearly all actives have a fitted effect of over 60% in size
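Luminescent ATP read-out (CellTiter-Glo) measures survival of drug-naive KB-3-1 cells after 72 h compound exposure at 37 °C. Titration series was screened from lowest to highest concentration, with DMSO vehicle plates as background controls.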
HT1080 IDH1KD tx: HT-1080 IDH1 knockdown cell toxicity (counter line) | HT-1080 IDH1 knockdown viability, ATP luminescence, 48 h | Potency, µM (titrated, usually from 46.1 µM), usual class: cytotoxic | 360,000 tested, 2% active | AID 686971
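Viability of IDH1-knockdown HT-1080 fibrosarcoma cells was assessed by CellTiter-Glo after 48 h at 37 °C with titrated compound; concentration-effect curves were classified by fit quality and response size.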
KB-V1 MDR tox: kills drug-selected multidrug resistant KB-V1 cells. KB-V1 MDR cells viability, CellTiter-Glo, 72 h. Potency, µM (highest dose often 46.1 µM), most hits filed as cytotoxic. AID 1347076. 400,000 tested, 3.4% active; note: nearly all actives have a fitted effect of over 60% in size
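Drug-selected KB-V1 cells, grown in DMEM lacking phenol red with 10% FBS, receive compound titrations; after three days at 37 degrees C, surviving cell ATP is quantified by CellTiter-Glo luminescence and responses normalized and curve-fitted.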
Of the large screens only hits and unclear results are named; the others gave an inactive call; ! = not confirmed by another sample. Calls come from the whole dose curve; as a rule, active = well fitted curve in the direction sought with a large enough effect; inconclusive = small, poorly fitted or top-dose-only effect, or another doubt; inactive = no such curve, though single readings can be large; an effect the other way counts as inactive or inconclusive.

CCCCCCCCCCN(CCCCCCCCCC)c1ccccc1	none (no result: MCF10A rereplic, SW480 rerep, HT1080-NT tox, HT1080 IDH1KD tx)
CCN(CC)C(=O)C(C)N(C#N)c1nc(NC(C)C)nc(NC(C)C)n1 (stereo not drawn)	KB-V1 MDR tox 9.2µM
CCn1cc(S(=O)(=O)c2ccc(OC)cc2)c(=O)c2cc(OC)ccc21	none
COc1ccc2cc(C)c3nnc(SCc4cccnc4)n3c2c1	none
COc1ccc(Cl)cc1NC(=O)C1CCCN(c2ncnc3onc(C)c23)C1 (stereo not drawn)	KB-V1 MDR tox inconclusive (no result: MCF10A rereplic, SW480 rerep, HT1080-NT tox, HT1080 IDH1KD tx)
Cc1ccc(C)c(NC(=S)NNC(=O)c2csc3c2CCC(C)C3)c1 (stereo not drawn)	HT1080-NT tox inconclusive, KB-3-1 cytotox inconclusive, HT1080 IDH1KD tx inconclusive, KB-V1 MDR tox inconclusive
CC(=O)Nc1cccc(NC(=O)c2ccccc2OCc2c(C)noc2C)c1	none
CC(C)C(=O)NC(=O)COC(=O)/C=C/c1cccs1	none
Cc1ccc(NC(=O)Cn2cc(S(=O)(=O)N3CCCC3)c(S(=O)(=O)N3CCCC3)c2)c(C)c1	KB-3-1 cytotox inconclusive (no result: MCF10A rereplic, SW480 rerep, HT1080-NT tox, HT1080 IDH1KD tx)
CC1CC(C)CN(CCCNC(=O)c2csc3c2CCCC3)C1 (stereo not drawn)	MCF10A rereplic inconclusive, SW480 rerep inconclusive, KB-V1 MDR tox 16µM
CC(=O)n1cc(/C=N/NC(N)=S)c2ccccc21	KB-3-1 cytotox inconclusive, KB-V1 MDR tox 5.2µM
C=C(C)C1CCC(C)=C1CC(C)(C)/C=N\n1cnnc1 (stereo not drawn)	KB-V1 MDR tox 14.6µM
O=c1cc(O)c2ccc(O)cc2o1	none
O=C(NCCN1CCN(c2ccccc2F)CC1)c1cccn2c(=O)c3ccccc3nc12	MCF10A rereplic 5.2µM, KB-V1 MDR tox inconclusive
CCOC(=O)Cn1c(=NC(=O)c2cc(-c3cccs3)nc3ccccc23)sc2cc(S(N)(=O)=O)ccc21	MCF10A rereplic 8.2µM, SW480 rerep inconclusive, HT1080-NT tox inconclusive
CCCN(CC(=O)Nc1ccccc1OC)C(=O)C1CCCC1	KB-V1 MDR tox inconclusive
CN(C)CCOC(=O)CCCCCCCCC(=O)OCCN(C)C	SW480 rerep 3.7µM
COc1ccc(S(=O)(=O)N2c3cc(Cl)ccc3Oc3nc4ccccc4nc32)cc1	MCF10A rereplic 1µM, SW480 rerep 2.1µM, HT1080-NT tox inconclusive, KB-3-1 cytotox 2.1µM, HT1080 IDH1KD tx 0.92µM, KB-V1 MDR tox 7.3µM
CCCCc1ccc(-c2csc(/C(C#N)=C/c3ccc(C)o3)n2)cc1	MCF10A rereplic inconclusive
Cc1ccc(CNc2ncnc3c2cnn3-c2ccc(C)cc2C)cc1	none (no result: MCF10A rereplic, SW480 rerep, HT1080-NT tox, HT1080 IDH1KD tx)
CSc1oc(-c2ccccc2)nc1S(=O)(=O)c1ccc(C)cc1	KB-V1 MDR tox 20.6µM
CCCCC[C@H]1CN(CCc2ccccc2)C(=O)[C@@H]1CC(=O)NCc1ccc(OC)cc1	KB-3-1 cytotox inconclusive, KB-V1 MDR tox 18µM!
COc1cc(C2C(C#N)=C(N)N(Nc3ccccc3)C3=C2C(=O)CC(C)(C)C3)ccc1OCc1ccccc1 (stereo not drawn)	MCF10A rereplic inconclusive, SW480 rerep 25.9µM, HT1080-NT tox inconclusive, KB-3-1 cytotox inconclusive, HT1080 IDH1KD tx inconclusive
CC(O)C(NS(=O)(=O)c1ccc(Cl)cc1)C(=O)OCC(=O)c1c[nH]c2ccccc12 (stereo not drawn)	none
Cc1nn(C)cc1C(C(=O)NC1CCCCC1)N(C(=O)Cn1nnc2ccccc21)c1ccc(F)cc1 (stereo not drawn)	MCF10A rereplic 26µM, SW480 rerep inconclusive
Cc1cc(-c2nn(-c3ccccc3F)cc2CN2CCN(c3ccncc3)CC2)c(C)s1	MCF10A rereplic inconclusive, SW480 rerep inconclusive, HT1080-NT tox 21µM, HT1080 IDH1KD tx inconclusive
CNC(=S)NNC(=O)c1oc2nc(-c3ccccc3)cc(C)c2c1N	MCF10A rereplic 2.6µM, SW480 rerep 6.5µM
Clc1ccc2nc(-c3ccc(Br)s3)cn2c1	HT1080-NT tox inconclusive, KB-V1 MDR tox 18µM

High-throughput results as filed in PubChem BioAssay.
